The supplement of paper PMC12494721
Structures can show the parent of a compound that is named as a salt.

Columns and labels:
Details in all cases: incubation time: 27 h, anaerobic, 37 °C;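 for the amine columns active = adjusted P below 0.05 in both replicates with a change the same way and a mean fold change under 0.8 or over 1.25; inactive = the rest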
[1] = system: Clostridium sporogenes DSM 1664; assay: growth (OD595) fold change vs plate DMSO controls (fold change (ratio)); higher = more growth
Outline: (§1)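 To obtain OD, 595 nm absorbance readings were blank-subtracted, corrected for compound background using 20 µM compound solutions in water, and multiplied by a calibration factor of 5. They came from 96-well mGAM cultures grown anaerobically for 27 h at 37 °C and shaken before reading. Growth is the fold change relative to the median of plate DMSO controls. Two biological replicates were averaged, and fold changes above 1.5 were set to NA.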

Escherichia coli IAI1 [2] = assay: as above
Outline: as §1

[3] = system: Klebsiella aerogenes DSM 30053; assay: as above
Outline: as §1

[4] = system: Ruminococcus gnavus DSM 108212; assay: as above
Outline: as §1

[5] = system: Klebsiella aerogenes DSM 30053; assay: fold change of Histamine concentration vs plate DMSO controls (fold change (ratio)); higher = more amine produced, active = hit call of the paper (significant change in both replicates, either direction)
Outline: (§2)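 Using LC–triple-quadrupole MS with dynamic MRM, amines were quantified against external calibration curves and corrected for drift within each batch. Samples were whole anaerobic mGAM cultures of four gut strains, grown 27 h at 37 °C from OD 0.1 before 1:1 dilution, extracted with cold acetonitrile/methanol containing 0.1% formic acid and centrifuged. Compounds were present at 20 µM final (sweeteners at 50 µM final). The numbers are fold changes versus plate DMSO controls, each the mean of 2 biological replicates.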

[6] = system: Clostridium sporogenes DSM 1664; assay: fold change of Tryptamine concentration vs plate DMSO controls (fold change (ratio)); higher = more amine produced, active = hit call of the paper (significant change in both replicates, either direction)
Outline: as §2

[7] = system: Ruminococcus gnavus DSM 108212; assay: as above
Outline: as §2

Escherichia coli IAI1 [8] = assay: fold change of Putrescine concentration vs plate DMSO controls (fold change (ratio)); higher = more amine produced, active = hit call of the paper (significant change in both replicates, either direction)
Outline: as §2

[9] = system: Klebsiella aerogenes DSM 30053; assay: as above
Outline: as §2

Escherichia coli IAI1 [10] = assay: fold change of Cadaverine concentration vs plate DMSO controls (fold change (ratio)); higher = more amine produced, active = hit call of the paper (significant change in both replicates, either direction)
Outline: as §2

[11] = system: Klebsiella aerogenes DSM 30053; assay: as above
Outline: as §2

[12] = system: Ruminococcus gnavus DSM 108212; assay: fold change of 2-Phenylethylamine concentration vs plate DMSO controls (fold change (ratio)); higher = more amine produced, active = hit call of the paper (significant change in both replicates, either direction)
Outline: as §2

Structure (SMILES) | growth [1] | growth (Escherichia coli IAI1 [2]) | growth [3] | growth [4] | fold change of Histamine concentration [5] | fold change of Tryptamine concentration [6] | fold change of Tryptamine concentration [7] | fold change of Putrescine concentration (Escherichia coli IAI1 [8]) | fold change of Putrescine concentration [9] | fold change of Cadaverine concentration (Escherichia coli IAI1 [10]) | fold change of Cadaverine concentration [11] | fold change of 2-Phenylethylamine concentration [12]
O=c1[nH]cc(F)c(=O)[nH]1 [5-fluorouracil] (20 µM) | 1.2 | 0.87 | 0.897 | 1.21 | 0.728 (inactive) | 0.767 (inactive) | 0.917 (inactive) | 0.626 (inactive) | 0.961 (inactive) | 0.945 (inactive) | 0.979 (inactive) | 0.918 (inactive)
CC1(C)S[C@@H]2[C@H](NC(=O)[C@H](N)c3ccc(O)cc3)C(=O)N2[C@H]1C(=O)O [Amoxicillin] (20 µM) | 0 | 0.796 | 0.828 | 0.198 | 1.1 (inactive) | 0.0237 (active) | 0.0355 (active) | 3.1 (active) | 1.05 (inactive) | 1.41 (inactive) | 1.06 (inactive) | 0.0375 (active)
CCCCOCCOCCOCc1cc2c(cc1CCC)OCO2 [Piperonyl butoxide] (20 µM) | 1.04 | 1.09 | 1.09 | 1.06 | 0.916 (inactive) | 1.04 (inactive) | 1.07 (inactive) | 0.998 (inactive) | 0.999 (inactive) | 0.972 (inactive) | 1.02 (inactive) | 1.17 (inactive)
CCCCOC(=O)c1ccc(O)cc1 [Butylparaben] (20 µM) | 1.09 | 0.963 | 0.965 | 1.01 | 1.01 (inactive) | 0.984 (inactive) | 0.964 (inactive) | 0.939 (inactive) | 0.968 (inactive) | 1.04 (inactive) | 0.984 (inactive) | 0.953 (inactive)
CS(=O)(=O)OCCCCOS(C)(=O)=O [Busulfan] (20 µM) | 0.951 | 1.07 | 0.991 | 1.09 | 0.992 (inactive) | 1.04 (inactive) | 1.11 (inactive) | 1.08 (inactive) | 0.962 (inactive) | 1.04 (inactive) | 1.04 (inactive) | 1.09 (inactive)
CC(CNC1CCCCC1)OC(=O)c1ccccc1 (stereo unspecified) [Hexylcaine hydrochloride] (20 µM) | 1 | 0.961 | 1.01 | 1.02 | 1.02 (inactive) | 1.03 (inactive) | 1.01 (inactive) | 1 (inactive) | 0.988 (inactive) | 0.994 (inactive) | 0.984 (inactive) | 1.01 (inactive)
CC(=O)N[C@@H](CC(=O)O)C(=O)N[C@@H](CCC(=O)O)C(=O)O [Spaglumic acid] (20 µM) | 1.09 | 0.992 | 1.03 | 1.18 | 1.03 (inactive) | 1.02 (inactive) | 0.995 (inactive) | 0.939 (inactive) | 0.993 (inactive) | 0.988 (inactive) | 0.988 (inactive) | 1.02 (inactive)
CCOc1ccc2nc(S(N)(=O)=O)sc2c1 [Ethoxzolamide] (20 µM) | 0.955 | 0.957 | 0.989 | 0.925 | 1.04 (inactive) | 0.934 (inactive) | 0.994 (inactive) | 1.27 (inactive) | 0.997 (inactive) | 0.981 (inactive) | 0.989 (inactive) | 1 (inactive)
CN[C@@H]1[C@H](O[C@H]2[C@H](O[C@H]3[C@H](O)[C@@H](O)[C@H](N=C(N)N)[C@@H](O)[C@@H]3N=C(N)N)O[C@@H](C)[C@]2(O)C=O)O[C@@H](CO)[C@H](O)[C@H]1O [Streptomycin sulfate] (20 µM) | 0.95 | 0.989 | 0.957 | 1.15 | 0.988 (inactive) | 1.12 (inactive) | 1.02 (inactive) | 0.983 (inactive) | 1 (inactive) | 1.03 (inactive) | 0.977 (inactive) | 0.994 (inactive)
Cc1ccsc1C(=CCCN1CCC[C@@H](C(=O)O)C1)c1sccc1C [Tiagabine hydrochloride] (20 µM) | 1.03 | 0.984 | 1.05 | 1.01 | 0.968 (inactive) | 0.999 (inactive) | 0.971 (inactive) | 1.03 (inactive) | 1.02 (inactive) | 1.01 (inactive) | 1.01 (inactive) | 0.927 (inactive)
CC(=O)Oc1ccccc1C(=O)Oc1ccccc1C(=O)O [Acetylsalicylsalicylic acid] (20 µM) | 1.05 | 1 | 0.995 | 0.881 | 1.02 (inactive) | 1.01 (inactive) | 1.06 (inactive) | 1.01 (inactive) | 0.998 (inactive) | 0.983 (inactive) | 1.01 (inactive) | 1.11 (inactive)
CCN(CC)CCNC(=O)c1cc(Cl)c(N)cc1OC [Metoclopramide monohydrochloride] (20 µM) | 1.08 | 1.01 | 1 | 1.13 | 1.03 (inactive) | 0.988 (inactive) | 1.02 (inactive) | 0.875 (inactive) | 1.03 (inactive) | 0.826 (inactive) | 0.998 (inactive) | 1 (inactive)
C[N+]1(CCCCC[N+]2(C)CCCC2)CCCC1 [Pentolinium bitartrate] (20 µM) | 0.933 | 0.986 | 1.01 | 0.709 | 1.06 (inactive) | 1.08 (inactive) | 0.98 (inactive) | 1.03 (inactive) | 1.01 (inactive) | 0.966 (inactive) | 0.999 (inactive) | 0.943 (inactive)
CCCCCCNC(=O)n1cc(F)c(=O)[nH]c1=O [Carmofur] (20 µM) | 0.985 | 0.886 | 0.963 | 0.862 | 0.726 (active) | 0.872 (inactive) | 0.983 (inactive) | 0.508 (active) | 0.936 (inactive) | 0.91 (inactive) | 0.974 (inactive) | 1.01 (inactive)
O=C1CCC(N2C(=O)c3ccccc3C2=O)C(=O)N1 (stereo unspecified) [Thalidomide] (20 µM) | 1.13 | 0.98 | 1.04 | 1.15 | 1 (inactive) | 1 (inactive) | 0.971 (inactive) | 0.97 (inactive) | 1.02 (inactive) | 1.02 (inactive) | 1 (inactive) | 0.981 (inactive)
CN1CCN(c2c(F)cc3c(=O)c(C(=O)O)cn4c3c2OCN4C)CC1 [Marbofloxacin] (20 µM) | 0.0155 | 0.0185 | 0.139 | 1.36 | 0.107 (active) | 0.0554 (active) | 0.992 (inactive) | 0.616 (active) | 0.607 (active) | 0.231 (active) | 0.932 (inactive) | 1.04 (inactive)
CCCCCCC[N+](CC)(CC)CCCCc1ccc(Cl)cc1 [Clofilium tosylate] (20 µM) | 1.2 | 0.984 | 1.07 | 1.26 | 0.897 (inactive) | 1.32 (inactive) | 0.792 (inactive) | 1.17 (inactive) | 0.968 (inactive) | 0.947 (inactive) | 1.03 (inactive) | 0.867 (inactive)
COc1cccc(N(C)C(=S)Oc2ccc3c(c2)CCCC3)n1 [Liranaftate] (20 µM) | 1.1 | 0.972 | 0.969 | 0.941 | 1 (inactive) | 0.974 (inactive) | 1.31 (active) | 0.998 (inactive) | 1.06 (inactive) | 1.01 (inactive) | 1.07 (inactive) | 1.69 (active)
CC[C@H](C)C(=O)O[C@H]1C[C@H](O)C=C2C=C[C@H](C)[C@H](CC[C@@H](O)C[C@@H](O)CC(=O)O)[C@H]21 [Pravastatin] (20 µM) | 0.87 | 1.09 | 0.973 | 1.15 | 1.1 (inactive) | 1.12 (inactive) | 1.08 (inactive) | 1.11 (inactive) | 0.975 (inactive) | 0.904 (inactive) | 1.01 (inactive) | 1.1 (inactive)
c1coc(CNc2ncnc3[nH]cnc23)c1 [Kinetin] (20 µM) | 0.818 | 1.05 | 0.962 | 0.855 | 0.974 (inactive) | 0.976 (inactive) | 1.01 (inactive) | 1.08 (inactive) | 1.01 (inactive) | 0.999 (inactive) | 1.01 (inactive) | 1.04 (inactive)
Nc1nc(N)c2nc(-c3ccccc3)c(N)nc2n1 [Triamterene] (20 µM) | 1.09 | 0.967 | 0.969 | 1.25 | 1.05 (inactive) | 0.928 (inactive) | 0.966 (inactive) | 0.8 (inactive) | 1.01 (inactive) | 1.04 (inactive) | 0.988 (inactive) | 0.907 (inactive)
CSc1nc2cc(Cl)c(Oc3cccc(Cl)c3Cl)cc2[nH]1 [Triclabendazole] (20 µM) | 0.189 | 1.07 | 0.985 | 0.767 | 1.04 (inactive) | 0.0552 (active) | 0.514 (active) | 0.907 (inactive) | 0.984 (inactive) | 1.01 (inactive) | 1.04 (inactive) | 0.671 (inactive)
COc1ccc2c(c1)c(CC(=O)OC/C=C(\C)CC/C=C(\C)CCC=C(C)C)c(C)n2C(=O)c1ccc(Cl)cc1 [Indometacin farnesil] (20 µM) | 1.02 | 1.04 | 1.06 | 1.16 | 0.986 (inactive) | 0.94 (inactive) | 1.03 (inactive) | 1.03 (inactive) | 1.01 (inactive) | 1.04 (inactive) | 0.984 (inactive) | 1.06 (inactive)
